Bioassay records (PubChem BioAssay)
Most compounds without a hit are left out; they make up all but 12% or so of the library.
SARS PLP yeast = qHTS of Yeast-based Assay for SARS-CoV PLP | S. cerevisiae expressing SARS-CoV PLpro, growth rescue | hit rate 0.19% among 330,000 | Potency, µM (series often up to 32.9 µM), hits mostly activators; calls by dose curve; note: nearly all actives have a fitted effect of over 55% in size
Sm TGR block = qHTS Assay for the Inhibitors of Schistosoma Mansoni Peroxiredoxins. purified TGR, DTNB reduction, TNB absorbance 405 nm. Schistosoma mansoni thioredoxin glutathione reductase (TGR), Q962Y6. AID 485364, 2010. Potency, µM (top dose mostly 114 µM), actives largely listed as inhibitors. hit rate 3% among 360,000; note: nearly all actives have a fitted effect of over 60% in size
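TGR 20 nM + NADPH 100 uM (dispensed conc.), cpd preinc 15 min RT; start with NADPH (500 uM addition) then DTNB (15 mM addition). Kinetic TNB absorbance, 405 nm filter. Four-parameter Hill fit across titration.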
Pf growth 48h = Primary qHTS for delayed death inhibitors of the malarial parasite plastid, 48 hour incubation; P. falciparum luciferase growth in erythrocytes, 48 h; Potency, µM (titrated, usually from 28.7 µM), usual class: inhibitors; hit rate 5.9% among 310,000; AID 504832, 2011
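Compounds are pin-transferred into medium, infected erythrocytes (2% hematocrit, 0.1% parasitemia final) are added, and plates sit one parasite generation at 37 C in 5% CO2. Detection reagent is then added and luminescence measured.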
Pf growth 96h = Primary qHTS for delayed death inhibitors of the malarial parasite plastid, 96 hour incubation. hit rate 6.9% among 320,000. P. falciparum luciferase reporter growth, 96 h. Potency, µM (doses to about 28.7 µM), actives largely listed as inhibitors
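Parasite growth measured via integrated firefly luciferase reporter in P. falciparum. Infected erythrocytes at 2% hematocrit, 0.05% parasitemia final were treated 96 hours at 37 C under 5% CO2, and luminescence was read.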
A number is an active result. Unless noted, calls come from the whole dose curve; as a rule, active = well fitted curve in the direction sought with a large enough effect; inconclusive = small, poorly fitted or top-dose-only effect, or another doubt; inactive = no such curve, though single readings can be large; an effect the other way counts as inactive or inconclusive.

Screening CC12COC3(C(=O)NCCc4ccccc4)CC1CCC32C (configuration not stated) returned SARS PLP yeast inactive, Sm TGR block inactive, Pf growth 48h inactive and Pf growth 96h 0.0029µM.
For COc1ccc(S(=O)(=O)c2c(Nc3ccc(C)cc3C)sc(C(=O)c3ccc(F)cc3)c2N)cc1 the results were Sm TGR block inactive.
For Cc1c(CCNC(=O)c2c(F)cccc2F)sc2nc(-c3ccc(F)cc3)nn12 the results were Sm TGR block inactive.
CC(C)(C)C1=Nn2c(nnc2-c2ccccn2)SC1 was read as SARS PLP yeast inactive, Sm TGR block inactive and Pf growth 96h 8.28µM.
CC(C)=CCC/C(C)=C/CCC(C)NCCN1CCNCC1 (configuration not stated) was read as SARS PLP yeast inactive, Sm TGR block inactive, Pf growth 48h 13µM and Pf growth 96h inconclusive.
For CCOC(=O)N1CCN(CC(O)COc2ccccc2C(C)C)CC1 (configuration not stated) the results were SARS PLP yeast inactive, Sm TGR block inactive, Pf growth 48h inconclusive and Pf growth 96h inconclusive.
Screening O=C(CSc1cccc[n+]1[O-])CSc1cccc[n+]1[O-] returned SARS PLP yeast inactive, Sm TGR block inactive, Pf growth 48h 9.3µM and Pf growth 96h 0.19µM.
`CC1=C(C(=O)N2CCCC(C(=O)c3cccc(C(F)(F)F)c3)C2)OCCO1` (configuration not stated) gave SARS PLP yeast inactive, Sm TGR block inactive, Pf growth 48h inconclusive and Pf growth 96h 13µM.
For CC(C)Oc1ccc(S(=O)(=O)N2CCOCC2)cc1NC(=O)C(C)Oc1ccc(F)cc1 (configuration not stated) the results were SARS PLP yeast inactive, Sm TGR block inactive, Pf growth 48h 13µM and Pf growth 96h inconclusive.
`C[C@H](CO)N1C[C@H](C)[C@@H](CN(C)S(C)(=O)=O)Oc2c(NC(=O)c3ccncc3)cccc2C1=O` gave SARS PLP yeast inactive.
`O=C(COc1ccccc1)Nc1nnc(-c2ccc3c(c2)CCCC3)o1` gave SARS PLP yeast inconclusive, Sm TGR block inactive, Pf growth 48h inactive and Pf growth 96h inactive.
`COc1ccc(OC)c(C2CC(=O)Oc3c2c(=O)n(C)c2ccccc32)c1` (configuration not stated) gave Sm TGR block inactive.
CCOC(=O)CCCCC(=O)c1[nH]c(=O)[nH]c1Cn1ccnc1 was read as SARS PLP yeast inactive, Sm TGR block inconclusive and Pf growth 48h 0.465µM.
Screening O=C(/C=C/NCC(=O)c1ccccc1)c1ccc(Br)cc1 returned SARS PLP yeast inactive, Sm TGR block 20µM, Pf growth 48h inactive and Pf growth 96h inconclusive.
CCN(CC)C(=O)Cn1c(=O)cc(C)c2c(C)nn(C)c21 was read as Sm TGR block inactive.
CCC(=O)OC1(C)C(=O)C2=COC(c3ccc(OC)cc3)=CC2=C(Br)C1=O (configuration not stated) was read as SARS PLP yeast inactive, Sm TGR block 11.2µM, Pf growth 48h inactive and Pf growth 96h inactive.
`COc1cc(NS(=O)(=O)c2ccc(NC(=O)c3ccc(Cl)cc3Cl)cc2)nc(OC)n1` gave Sm TGR block inactive.
`CCC(NC(=O)CSc1nnnn1C1CC1)c1ccc(Br)cc1` (configuration not stated) gave SARS PLP yeast inactive, Sm TGR block inactive, Pf growth 48h inconclusive and Pf growth 96h inconclusive.
For COc1ccc(-c2csc3ncnc(N4CCN(c5ccccc5)CC4)c23)cc1 the results were SARS PLP yeast inactive, Sm TGR block inactive, Pf growth 48h inconclusive and Pf growth 96h inconclusive.
For COc1ccc2c(c1OC)C(=O)N1c3ccccc3C(=O)N(c3ccccc3)C21 (configuration not stated) the results were SARS PLP yeast inactive, Sm TGR block inactive, Pf growth 48h 13µM and Pf growth 96h 10µM.
